Test systems include HCT-15 colon; HT29 colon; SNB-75 CNS; SNB-19 CNS; U251 CNS; PC-3 prostate; SK-MEL-5 melanoma; UACC-62 melanoma; LOX IMVI melanoma; SK-MEL-28 melanoma; SK-MEL-2 melanoma; EKVX NSCLC; SN12C renal; UO-31 renal; TK-10 renal; ACHN renal; CAKI-1 renal; CCRF-CEM leukemia; MOLT-4 leukemia.
Holding throughout (assay): NCI-60 one-dose screen, 48 h (100 = growth as untreated, 0 = no growth, -100 = all killed)
Conditions in all cases: 10 µM unless noted

This is part of a sample that, as a whole, favours compounds with a hit. Of some 83,000 tested, about 20% had one in any assay.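 Activity criterion: percent growth below 10, measured after cells in 96-well plates were exposed to a single compound concentration for 48 hours.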 Unmarked numbers belong to inactive results. Active and inactive are the calls of the source.

Regarding `CCCCCCNC(=O)Oc1ccc(/C(=C(\C)c2ccccc2)c2ccc(OCCCN(C)C)cc2)cc1`, the growth was 25.9% in the test with HCT-15 colon; 2.7% (active) in the test on HT29 colon; 86.8% in the test with SNB-75 CNS; 80.5% in the test with SNB-19 CNS; 67.3% in the test with U251 CNS; 79.7% in the test with PC-3 prostate. Besides, the growth in the test on SK-MEL-5 melanoma is 92.9%; with UACC-62 melanoma, 56.1%; with LOX IMVI melanoma, 80.2%; with SK-MEL-28 melanoma it was 88.3%; in the test with SK-MEL-2 melanoma it was 92.3%; with EKVX NSCLC, 91.1%. For the same compound, the growth was 80.7% with SN12C renal; 57.8% with UO-31 renal; 91.2% in the test with TK-10 renal; 97.9% in the test with ACHN renal; 94.8% in the test on CAKI-1 renal; 77.6% with CCRF-CEM leukemia. In the test on MOLT-4 leukemia, the growth was 62.6%.

For `CC(=O)CCC(=O)OCc1cc(=O)c(O)co1`, the growth with HCT-15 colon was 98.2%; with HT29 colon it was 101%; in the test with SNB-75 CNS, 104%; in the test with SNB-19 CNS, 104%; in the test with U251 CNS, 107%; in the test on PC-3 prostate it was 98.7%. Further, the growth in the test on SK-MEL-5 melanoma was 105%; in the test with UACC-62 melanoma, 103%; in the test on LOX IMVI melanoma, 94.6%; in the test with SK-MEL-28 melanoma, 98.1%; with SK-MEL-2 melanoma, 113%; with EKVX NSCLC, 109%. The growth in the test on SN12C renal was 104%; with UO-31 renal it was 97.1%; in the test on TK-10 renal it was 98.5%; with ACHN renal it was 101%; with CAKI-1 renal, 102%; in the test on CCRF-CEM leukemia, 98%. Also, the growth with MOLT-4 leukemia was 102%.

For `CCCOc1ccc(/C=N/Nc2cc(C)nc3ccc(Br)cc23)cc1`, the growth in the test with HCT-15 colon is -20.9% (active); in the test on HT29 colon it was 26.5%; in the test on SNB-75 CNS, 105%; with SNB-19 CNS, 101%; in the test on U251 CNS, 25.7%; in the test with PC-3 prostate it was 87.6%. Besides, the growth in the test on SK-MEL-5 melanoma was 100%; in the test with UACC-62 melanoma it was 96.1%; in the test on LOX IMVI melanoma, 59.9%; in the test with SK-MEL-28 melanoma it was 102%; in the test with SK-MEL-2 melanoma, 93%; in the test with EKVX NSCLC it was 81.7%. Also, the growth is 84.4% in the test with SN12C renal; 72.6% in the test with UO-31 renal; 111% with TK-10 renal; 97.7% with ACHN renal; 91.3% in the test with CAKI-1 renal; 28.3% in the test on CCRF-CEM leukemia. Moreover, in the test on MOLT-4 leukemia, the growth is 73.9%.

Take `COC(=O)/C=C1\S/C(=N\NC(=O)c2cc3ccc2/C=C\c2ccc(cc2)/C=C\3)N(Cc2ccccc2)C1=O`: the growth with HCT-15 colon is 27.8%; in the test with HT29 colon it was 12.4%; with SNB-75 CNS, 51.2%; with SNB-19 CNS, 56.9%; in the test with U251 CNS, 55%; with PC-3 prostate it was 17.8%. Moreover, the growth in the test with SK-MEL-5 melanoma is 82.3%; in the test on UACC-62 melanoma it was 51.9%; with LOX IMVI melanoma, 6.21% (active); with SK-MEL-28 melanoma, 101%; in the test with SK-MEL-2 melanoma it was 85.6%; in the test on EKVX NSCLC it was 77.7%. Further, the growth was 61.2% with SN12C renal; 45% with UO-31 renal; 95.5% in the test on TK-10 renal; 46.1% with ACHN renal; 65.8% in the test on CAKI-1 renal; 3.83% (active) in the test on CCRF-CEM leukemia. Besides, the growth in the test on MOLT-4 leukemia is 1.09% (active).

Turning to `CCNC(=O)Oc1ccc(/C(=C(\C)c2ccccc2)c2ccc(OCCN(CC)CC)cc2)cc1`, the growth in the test with HCT-15 colon is 16.5%; in the test with HT29 colon, 15.3%; in the test on SNB-75 CNS it was 78.5%; in the test on SNB-19 CNS it was 86.9%; in the test with U251 CNS, 68.2%; in the test with PC-3 prostate, 70.8%. Moreover, the growth with SK-MEL-5 melanoma is 34.4%; with UACC-62 melanoma, 59.1%; with LOX IMVI melanoma, 65.3%; in the test on SK-MEL-28 melanoma, 63.3%; in the test with SK-MEL-2 melanoma, 97.6%; in the test with EKVX NSCLC, 96%. In addition, the growth in the test with SN12C renal is 82.1%; with UO-31 renal, 61.6%; with TK-10 renal it was 95.6%; in the test with ACHN renal, 102%; with CAKI-1 renal it was 59.3%; in the test with CCRF-CEM leukemia, 84%. Also, the growth in the test on MOLT-4 leukemia is 76.2%.

Regarding `COc1cc2c(=O)n(CCN)c3c4cc5c(cc4ccc3c2cc1OC)OCO5`, the growth with HCT-15 colon was -75.5% (active); with HT29 colon, -89.8% (active); in the test on SNB-75 CNS, 43.7%; in the test on SNB-19 CNS, -67.1% (active); with U251 CNS, -74.4% (active); in the test with PC-3 prostate, -60.1% (active). The growth was -78.8% (active) in the test on SK-MEL-5 melanoma; -12.5% (active) in the test with UACC-62 melanoma; -76.7% (active) with LOX IMVI melanoma; -71.2% (active) in the test on SK-MEL-28 melanoma; 47.2% in the test with SK-MEL-2 melanoma; 52.7% with EKVX NSCLC. Besides, the growth in the test with SN12C renal was -69.3% (active); in the test on UO-31 renal it was -84.8% (active); with TK-10 renal, 42.7%; in the test with ACHN renal it was -10.5% (active); in the test on CAKI-1 renal it was 18.6%; in the test with CCRF-CEM leukemia it was -19% (active). Further, the growth with MOLT-4 leukemia was -26% (active).

Take `COc1ccc2c(c1)C(=O)CC(c1ccccc1OC)O2` (configuration not stated): the growth is 93.1% with HCT-15 colon; 107% in the test with HT29 colon; 80.4% in the test on SNB-75 CNS; 98.8% with SNB-19 CNS; 98.4% in the test on U251 CNS; 104% with PC-3 prostate. Further, the growth with SK-MEL-5 melanoma is 98.7%; in the test on UACC-62 melanoma, 85.8%; with LOX IMVI melanoma, 89.3%; in the test on SK-MEL-28 melanoma, 106%; in the test with SK-MEL-2 melanoma, 102%; in the test on EKVX NSCLC it was 73.2%. The growth is 94.6% in the test on SN12C renal; 96.9% in the test on UO-31 renal; 169% with TK-10 renal; 101% in the test with ACHN renal; 89.2% with CAKI-1 renal; 109% with CCRF-CEM leukemia. The growth with MOLT-4 leukemia is 81%.

As for `COc1cc(/C=N/O)nc(-c2ccccn2)c1`, the growth in the test with HCT-15 colon was 26.7%; with HT29 colon, 32.6%; in the test on SNB-75 CNS, 43%; with SNB-19 CNS it was 23.1%; with U251 CNS, 21.3%; in the test on PC-3 prostate it was 49.5%. The growth with SK-MEL-5 melanoma is -22.1% (active); in the test with UACC-62 melanoma, 4.54% (active); in the test with LOX IMVI melanoma, 3.54% (active); in the test on SK-MEL-28 melanoma, 18.2%; in the test with SK-MEL-2 melanoma, 25.6%; in the test with EKVX NSCLC, 23.4%. The growth was 15.5% with SN12C renal; 3.15% (active) in the test on UO-31 renal; 35.3% in the test on TK-10 renal; 9.42% (active) with ACHN renal; 18.4% in the test with CAKI-1 renal; 9.2% (active) in the test on CCRF-CEM leukemia. Further, the growth with MOLT-4 leukemia was 12%.
